The structures appear in SMILES notation. Among all 390,000 compounds or so, about 610 (0.16%) were called active. Entries that show only a call come without a potency. About 4% were inconclusive and are not listed. This is one part of a sample in which actives are shown more often than they occur. Calls come from the whole dose curve; as a rule, active = well fitted inhibition curve with a large enough effect; inconclusive = small, poorly fitted or top-dose-only effect, or effect the other way, or another doubt; inactive = no such curve, though single readings can be large or run the other way.
Potency is the fitted concentration of half-maximal effect.

This assay in a line: Nrf2 qHTS screen for inhibitors: counterscreen for cytotoxicity. The following applies: A549 ARE-Fluc cells, CellTiter-Fluor viability, 18-24 h; series mostly up to 46 µM. The text has this:
NIH Molecular Libraries Probe Production Network [MLPCN]
NIH Chemical Genomics Center [NCGC]
Assay Provider: Shyam Biswal, Johns Hopkins University
Nrf2 is a transcription factor that maintains cellular redox homoestasis and protects cells from xenobiotics. Nrf2 binds to the antioxidant response element (ARE) to induce gene expression of a broad spectrum of genes that encode for antioxidants. […] Finding a small molecule that act as an inhibitor of Nrf2 function would represent a novel therapeutic target that could lead to improvement in survival of patients undergoing chemo- and/or radio- therapy.
So here we implemented a counterscreen to weed out the cytotoxic compounds.
1. Shibata, T., et al., Genetic Alteration of Keap1 Confers Constitutive Nrf2 Activation and Resistance to Chemotherapy in Gallbladder Cancer. Gastroenterology, 2008.
2. Sjoblom, T., et al., The consensus coding sequences of human breast and colorectal cancers. Science, 2006. 314(5797): p. 268-74.
NCGC Assay Protocol Summary:
A concentration-response assay was performed with A549 ARE_Fluc cells which are suspended in 5% FBS OPTI-MEM. Five uL were dispensed into 1536-well white TC-treated plate using the Kalypsys dispenser to achieve a density of 5000 cells/well in all columns except column 1. The plate is incubated at 37deg C at 5% CO2 for 2 hours before 23 nL of compounds are added with the Kalypsys pin tool equipped with a 1,536-pin array containing 10-nL slotted pins (FP1S10, 0.457-mm diameter, 50.8 mm long; V&P Scientific). The control compounds Budesonide and Staurosporine are both added at a concentration of 2mM and Budesonide is also added as a 1:10 titration, starting at 200uM, to achieve dose-response. After an 18-24 hour incubation at 37deg C at 5% CO2, 5ul of medium is added to column 1. Afterwards 1ul of 5x of CellTiter-Fluor (Promega) is added to every well. The plate is then incubated at 37deg C at 5% CO2 for 30 minutes before they are read on the ViewLux (Perkin Elmer) for a fluorescent read Ex=405(10)/Em=525(10) for a 3 second exposure, 2x binning, and high gain. Then 3 uL of 3x BugLite is dispensed into all wells and the plate is incubated at ambient room temperature for 15 minutes. Afterwards another ViewLux read is performed using the clear filter to get a luminescent read with the settings of 40 second exposure, 2x binning, and high gain. Cytotoxicity is assessed through the first fluorescent read and then biochemical activity against Nrf2 is measured in the luminescent read.
Take `CC(=O)OC1C2(CC3N4C(=O)C5(CO)SSC4(CC31O)C(=O)N5C)OC(C)C(C)(C)C2=O` (stereo not given): the Potency was 7.31 µM (active).
The entry for `CC(C)c1ccc(-n2c(O)c(/C=N/N3CCOCC3)c(=O)[nH]c2=S)cc1` is “inactive”; for `Cc1cccc(OP(=O)(Oc2cccc(C)c2)OC(c2ccccc2)C(F)(F)F)c1` (stereo not given) it is “inactive”; for `Cc1ccc(NC(=O)N(Cc2ccc3c(c2)OCO3)C2CCN(Cc3ccccc3)CC2)cc1F` it is “inactive”.
As to `O=P1(Oc2ccccc2)CC(O)C(O)C(COCc2ccccc2)O1` (stereo not given), the Potency result was “inactive”.
Consider `CC(C)(C)[C@]1(O)C[C@@H]2OC(=O)C[C@@]23C(=O)O[C@@H]2OC(=O)[C@H](O)[C@]213`, for which the Potency entry was “inactive”.
As to `CCCCCCCCCCCCn1ccc(=N)cc1`, the Potency result was “inactive”.
`Cc1ccc(-n2c(/C=C/c3cccc(C(F)(F)F)c3)nc3ccccc3c2=O)cc1`: the Potency result is “inactive”.
In the case of `CO[C@H]1[C@@H](O)[C@@H](C)O[C@H](O[C@H]2[C@H](Oc3cccc4c(O)c5c(=O)oc6ccc(C)c7c(=O)oc(c34)c5c67)O[C@H](C)[C@H](O)[C@@H]2O)[C@@H]1O`, the Potency entry was “inactive”.
`Cc1ccc(Cn2nnnc2CN2CCC(n3nnc4ccccc43)CC2)cc1`: the Potency result was “inactive”.
With `COc1cc([C@@H]2c3cc4c(cc3[C@H](OC(C)=O)[C@H]3COC(=O)[C@H]23)OCO4)cc(OC)c1OC`, the Potency result was “inactive”.
In the case of `O=C1CC(=O)N(Cc2ccccc2)C(=O)N1CCCCCCN1C(=O)CC(=O)N(Cc2ccccc2)C1=O`, the Potency entry is “inactive”.
`CN1CCN(c2cc(N3CCNCC3)ccc2[N+](=O)[O-])CC1`: the Potency was 16.4 µM (active).
Consider `CC1=CC(=Cc2sc3ccccc3[n+]2C)C=C(C)O1`, for which the Potency is 2.59 µM (active).
The same measure for `COc1cccc(-c2nc3ccc(N4CCN(C)CC4)cc3[nH]2)c1`: “inactive”; for `O=C(O)c1cc[c]([Sb](=[O])([OH])[OH])cc1[N+](=O)[O-]`: “inactive”; for `CSc1nc2ccc(C)cc2c(=O)n1-c1cccnc1`: “inactive”.
The same measure for `CC(Cc1ccccc1)NCCC(c1ccccc1)c1ccccc1` (stereo not given): “inactive”; for `CCN(CC)c1ccc([N+](=O)[O-])c2cccnc12`: “inactive”.
On to `CN(c1ccccc1)c1ccc([N+](=O)[O-])c2nonc12`, for which the Potency was 20.6 µM (active).
Regarding `CCN(CC)C(=O)c1ccc(NC(=O)c2sccc2-c2ccccc2)cc1`, the Potency entry is “inactive”.
For `O=Cc1cn(Cc2ccc(F)cc2Cl)c2ccccc12`, the Potency entry was “inactive”.
The same measure for `CC(c1ccccc1)(c1ccccc1)c1ccncc1`: “inactive”.
Consider `CC(C)(C)c1ccc(CN2C(=O)CN=C(c3ccccc3)c3ccccc32)cc1`, for which the Potency is 25.9 µM (active).
On to `Cc1ccc(C(C)C)c(OCC(=O)N2CCN(CC(=O)N3CCOCC3)CC2)c1`, for which the Potency result was “inactive”.
The same measure for `S=P(c1ccccc1)(c1ccccc1)c1c(-c2ccccc2)[nH]c2ccccc12`: “inactive”.
`c1ccc(CC2CCCCN2)cc1` (stereo not given): the Potency entry was “inactive”.
With `CCN1CCN(c2ccc([N+](=O)[O-])cc2C#N)CC1`, the Potency entry was “inactive”.
`CCC(C)(O)C(=O)OC1C(=O)OC2CC3C(C)=CC(=O)C(O)C3(C)C3C4(O)OCC23C1C(C)C4O` (stereo not given): the Potency is 5.8 µM (active).
In the case of `COC(=O)C1=C(c2cc3ccccc3o2)C[C@@H]2CC[C@H]1N2C(=O)NC1CCCCC1`, the Potency entry was “inactive”.

The values are drawn from PubChem BioAssay AID504648 (National Center for Advancing Translational Sciences (NCATS), 2011).
